The whole screen tested about 53,000 sequences, of which about 3,700 (7%) were called active. The full list was thinned out, with actives kept by preference. A number with no mark means an inactive call.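 The calls were made as follows: active = gene knockdowns whose robust z-score for IL-1 alpha signal is at least 2 or at most -2, so actives lie on both sides; inactive = the rest.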

The assay in a line: Components of the Cytosolic LPS Sensing Pathway: Gene Identification via Genome-wide siRNA Screen.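 Also: robust z of the log signal after scaling to non-targeting control siRNA wells of the plate.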 The settings on record: RAW264.7 macrophages, IL-1a HTRF, actives lie on both sides, screened at 100 nM (by protocol), cells primed 5 h with Pam3CSK4 first. The procedure, abridged: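 Knockdown: 100 nM siRNA, 48h, RAW264.7. Stimulation: Pam3CSK4 5 h, then LipidA via TransIT-TKO 24 h. Output: supernatant IL-1a HTRF, negative-control-normalized, log robust z-score; viability by CellTiter-Glo.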
(In general: Time-resolved FRET reads energy transfer from a long-lived donor to a nearby acceptor.)
As to GGAUGCUCAUGCUAAGCAGTT against Krt7, the z-score is 0.547. The result for GGUAUUCGAAGCAUACAAUTT against Pdha2 reads 3.47 (active); that for GGAAACCUGGAAACAGUUUTT against Apol7c, 0.377; that for GGUGCAAAGCUUGAAAAUGTT against Gpr150, -0.324. In the case of GCCACUGAUGUAAGGCUCATT against Lurap1l, the z-score was 0.871.

On to GGUUAUCAUACUUUUUGUGTT against Phf10, for which the z-score is -0.582. The result for GCGUAUUACAGACAGUGACTT against Izumo1 reads 0.023; that for CCAACAACGGCAUUCACUATT against Ebf3, -0.676. With CCCAAUUAGGCUAUGCUAATT against Amfr, the z-score is 2.27 (active). The result for GGGUCUCCAAUCCCUCAGUTT against Kir3dl2 reads 0.489; that for CCAAACUUAAGCCUAUUCUTT against Mme, 1.32. Consider UUUACUAGACCUGAUGGCUTT against Olfr815, for which the z-score was 0.732.

For GGCAGCAUGAUUAUUUCAATT against Gm4861, the z-score is -0.0747. For GCAAGCAGAGAUGUUACAUTT against Olfr1284, the z-score was -0.975. The result for GGUUCAACUCUCUUUUUGATT against Atp8b5 reads 0.347; that for UGUGCCCUAUAGAACCUGUTT against Krtap13-1, 0.394; that for GGCAGUUAUUCAGAAUUGATT against Nfu1, -2.2 (active). The result for GCAAUGGACUACUGCUGCUTT against Olfr704 reads -2.26 (active).

GCCAUCCUUGUGCUAAGAGTT against Ifna4: the z-score was -0.604.

With GGCAGAUCUGAUCAACGGATT against Mtln, the z-score is -2.14 (active).

GGAAGUGGCGAGGUUCUAUTT against Folr1: the z-score is 0.782. Regarding GGGCAGACCUAAUAGCUUATT against Cycs, the z-score is 0.707. The result for CGGGAAGUAAACAUUUCCATT against Rassf6 reads 0.527; that for GGCAAUAGCUACACCUUCATT against Csf1r, 1.9; that for GGAUGGACUUCGUCAUGAATT against Cplx2, 0.55. Take CGUACACCGUAUUCAUGACTT against Rapgef5: the z-score is 3.6 (active). With GGGAAUUUGGUAUCAAUUUTT against Epgn, the z-score was 1.7.

GGACUUCAUAUUAGCAUGUTT against Plbd2: the z-score was -1.27. The result for GGACGUGUUUGGGAUUGUUTT against Csad reads -0.765; that for GCCAUAACCUACAUUGUCATT against Loxhd1, -2.86 (active). As for GGAACAAUUGAUAAGACGATT against Guf1, the z-score is 0.237.

GGAAUCAUCUUUGUGGAGATT against Nudt22: the z-score was -0.733. The result for GCUAUCUCCACUCUGAGUCTT against Spryd4 reads -0.342; that for GGUCAUUCUAAUGACAAUCTT against Atg14, -0.014; that for CGAGAAGGGUCAUAUGAGCTT against Rbp4, -1.84. With CCUUGUUACUAUACUACACTT against Ppp1r2, the z-score was 2.59 (active). As to GGCAAUGUGCCCAAUAUCATT against Rfc2, the z-score was -1.61. The result for GGCCUUGUAAAUUAUGCAUTT against Klhl23 reads 0.61. GGGUGUAGUCCUGAAAGUATT against Arpc5l: the z-score was 2.45 (active). In the case of “GCUCGAGUGUAAGAUCUGUTT against Rnf182”, the z-score was 0.355. The result for GGCUGUGAAAAAACUAGAATT against Serpina1e reads -0.359; that for GCGCAAAGUCGAAUCCAGUTT against Vgll1, -0.156; that for CCAAAUCGCUUCACAUAAUTT against Atp6v1g2, -1.1. The result for GGAGAAACGAAAAGACUCUTT against Brpf1 reads -2.25 (active). The result for GGCCUCAUCUUGAAUAUUUTT against Hsd17b3 reads -1; that for GCCUACAUUCACUCACUCCTT against Olfr1061, -0.016. Turning to CGCUCUAGGAAAACAAUGUTT against Klb, the z-score was -0.614.

On to CCGACAAACGCAAGGUGAUTT against Rtl8c, for which the z-score was -0.382. The result for GGAACAUCAUCCACUGGAATT against Crhr1 reads 6 (active); that for GGCAUAUUCCGUUUUUAAATT against Pafah1b1, -1.09. The result for GGCUUUGACAAUCUUUAAGTT against Ergic1 reads -0.687.

For the sequence GGUGCUGGUGGAUGAACUATT against Nags, the z-score was -1.5. For the sequence GGGAAUACGGAACCUUCUUTT against Olfr683, the z-score is 2.04 (active).

Consider CCUACGUCAUUUCAGCACCTT against Hc, for which the z-score was 0.356.

For the sequence GGAAGAUAACCAUUUUGAATT against Setd4, the z-score is -0.777. The result for CCCAGUUAGAAUUGUUAUCTT against Snx16 reads 1.29; that for GGAAUACAUUCCUUUUAAGTT against Gpx3, -1.27; that for CCCUUACAUCCAUCAACUATT against Dcbld2, -1.04.

Turning to GACAAGCUGUGGAGAAGUGTT against Lce1b, the z-score is 0.298.

As for GCAAAUUUUAUAUGCGACUTT against Glipr1, the z-score was -0.561.

Consider GCAACGAGUGUGUUUUCUGTT against Spink10, for which the z-score is 2.25 (active). The result for GGAUUUUAAACAAAAGACCTT against Stard13 reads 0.718. For GGUGGAGACAGAAAUCCAATT against Amot, the z-score was 0.23. With CCCGUGGUCCUACAUUGUUTT against Cdon, the z-score was 2.39 (active). On to “GCUUUUGACGAGCAAGCAGTT against Eme1”, for which the z-score is 1.47. For GGAGGUUCAACAUGAAAAUTT against Lingo2, the z-score was -0.253.

As to GCAUACAACUGUUCAUAGATT against Nsrp1, the z-score was -0.476.

For GCUUGUUGGUGGUCUCCUGTT against Spink7, the z-score is -2.28 (active). For GGAUGAUGAGAGAAACAAATT against Jak1, the z-score was 3.78 (active). With GGUAUCAGAGCUGUGUUCUTT against Cpped1, the z-score was -1.48. The result for GGACUUCUUCGAUUGUUCUTT against Chchd1 reads 0.475. As to GGGAAGAAGAAAAAGAUGATT against Peak1, the z-score was -0.506. Take CCAUCUAACCCUAUAUUAGTT against G6pdx: the z-score is -1.21. As to GCCAAACUUAGCGUGCUCATT against Dgkk, the z-score is 0.607. As for GCAUUUUUCGUUAGGAAAATT against Esco2, the z-score is 3.13 (active). The result for GGGAUUCAGUAUAAAACACTT against Nup37 reads -1.25; that for CCAUCUACAAACUUUGGCCTT against Sacs, 0.669. On to GGAUUUGUACACACUUCAATT against Tcim, for which the z-score is 1.48.

In the case of GGAGAACUGUAAAUAAACUTT against Duoxa2, the z-score is -2.1 (active). The result for GGUGUCAACCAGUUGUUUUTT against Nr2c1 reads -1.2; that for CGCGCUUCUACUUUUUUUATT against Nkx2-1, 0.406; that for GGAGUUGCAUCACUUGCUCTT against BC016579, 0.441. As to GGUGUUUUCCAACAUCCUCTT against Ccrl2, the z-score is 3.06 (active). The result for AAUCUUGAGAGAUUUCUCCTT against Scd2 reads -0.047; that for AUCUAUUCGAAUCAGGAAGTT against Epsti1, -0.102; that for GGGCAACUAUUGAUGAGGUTT against Acap3, -0.138. For the sequence GGAUAUCGUCUGCUACCUGTT against Dgkb, the z-score is 0.945.

As to GGUUCAGACAACUCAGUGGTT against Pbx1, the z-score is 0.813. For the sequence GGUCUUCAGAUAAUCUUCCTT against Brinp1, the z-score is 1.91.

Regarding GGCAGCCCUUUUGCUAAGATT against Neurod1, the z-score was -0.0737. The result for GGAAAUGAAGCAUCUGUAUTT against Txnip reads -2.3 (active). On to GGGAGAUGUAUGCUUGCUCTT against Evi2a, for which the z-score was 0.934. The result for CCGUACAUAUGGUGAUCCATT against Rtn1 reads -0.162. The result for GGUGACAAACCGAUACUUGTT against Cope reads -0.966; that for GGGUGCUGAACAGUCACAATT against Rab12, 0.717. In the case of CGAUUCUUUAGGAACUUUGTT against Pak7, the z-score was -0.0771. As to CCGAGCAGUAUGUGAACGUTT against Cela1, the z-score was 3.56 (active). For the sequence GGUGAUGCAGCAGAUCAUUTT against Nfyc, the z-score is 0.0427.

With GGCAGUUUGUUAAUGAAUGTT against Pcsk1, the z-score was -0.901. The result for GGAACACUGGGAACGUAUCTT against Ifnk reads 0.00139. As for GCCAAGCUUACUCAGAUUUTT against Mslnl, the z-score was 2.45 (active).

For the sequence GCUCGUACAUCUAUGGCUATT against Psmb6, the z-score was -0.633. With GGAAGAGUUGGAAAUUUACTT against Gdpd3, the z-score is -0.166. The result for GGGAGAAUUGUAGAUUAUUTT against Myo10 reads 0.475; that for GGCCCAUGAUCCAUUUUGGTT against Prnp, -2.07 (active). The result for CCAGCUUUUACCUAAUACCTT against Ggt1 reads 0.0683; that for GGCUGUUUUACAUCAUCCCTT against Ust, -0.227; that for GGUGAGCGUGUAGAGAUGCTT against Fbxo45, 0.787. The result for GGGCGACAUCUUUAGCAAATT against Sh3bp4 reads -0.0472.

The record behind these values is PubChem BioAssay AID1508600 (Functional Genomics Laboratory (NCATS/FGL), 2020).
